From PubChem BioAssay AID1159580 (chemical genetic matrix, 2015)
“And” between values parts separate entries of the source, which are not always exact repeats. Equal entries are not always repeated. About 2,000 (36%) of roughly 5,500 compounds were called active. Roughly 18% stayed inconclusive and do not appear here. Cut-off read from the data, not from the text of the source: active = normalized growth mostly below about 0.91 (no sharp cut-off); inconclusive = no clear call, values can overlap the other calls; inactive = mostly above about 0.92. Some of the results follow.

Assay: chemical genetic growth profiling, strain panel (AID 1159580);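 note: tested at 20 µM; growth read once vehicle control cultures reached saturation at 30 °C; 1 = growth at the plate median or of vehicle wells; lower values mean less growth of the strain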
Settings: S. cerevisiae deletion strains, growth OD

Measured: normalized growth

C[C@H](COc1ccccc1)N[C@H](C)[C@H](O)c1ccc(O)cc1
inactive: locus YAL021C, strain ccr4, hits give low values 0.964 | locus YAL026C, strain drs2, hits give low values 0.974 | locus YAL030W, strain snc1, hits give low values 0.999 | locus YBL061C, strain skt5, hits give low values 1.01 | locus YBR009C, strain hhf1, hits give low values 1 | locus YBR021W, strain FUR4, hits give low values 0.986 | locus YBR023C, strain chs3, hits give low values 0.981 | locus YBR171W, strain sec66, hits give low values 0.997 | locus YBR229C, strain ROT2, hits give low values 0.995 | locus YBR231C, strain swc5, hits give low values 0.988 | locus YBR279W, strain paf1, hits give low values 0.982 | locus YCL011C, strain gbp2, hits give low values 1 | locus YCL016C, strain dcc1, hits give low values 0.979 | locus YCL029C, strain bik1, hits give low values 0.996 | locus YCL061C, strain MRC1, hits give low values 0.986 | locus YCL069W, strain vba3, hits give low values 0.997 | locus YCR088W, strain abp1, hits give low values 0.998 | locus YDL005C, strain med2, hits give low values 0.999 | locus YDL035C, strain GPR1, hits give low values 1.03 | locus YDL040C, strain nat1, hits give low values 0.994 | locus YDL074C, strain BRE1, hits give low values 1.03 | locus YDL101C, strain DUN1, hits give low values 1 | locus YDL185W, strain tfp1, hits give low values 0.992 | locus YDL192W, strain arf1, hits give low values 0.998 | locus YDR001C, strain nth1, hits give low values 0.992 | locus YDR069C, strain doa4, hits give low values 0.998 | locus YDR101C, strain arx1, hits give low values 1.01 | locus YDR137W, strain rgp1, hits give low values 0.963 | locus YDR150W, strain NUM1, hits give low values 1 | locus YDR159W, strain sac3, hits give low values 0.99 | locus YDR162C, strain NBP2, hits give low values 1 | locus YDR195W, strain ref2 0.993 | locus YDR297W, strain sur2, hits give low values 0.99 | locus YDR318W, strain mcm21, hits give low values 0.994 | locus YDR334W, strain swr1, hits give low values 0.996 | locus YDR335W, strain msn5, hits give low values 1 | locus YDR388W, hits give low values 0.997 | locus YDR392W, strain spt3, hits give low values 0.952 | locus YDR502C, strain sam2, hits give low values 1.01 | locus YEL003W, strain gim4, hits give low values 1 | locus YEL037C, strain rad23, hits give low values 0.997 | locus YEL061C, strain CIN8 (second series), hits give low values 0.996 | locus YEL061C, strain CIN8, hits give low values 1 | locus YER015W, strain faa2, hits give low values 1 | locus YER016W, strain bim1, hits give low values 1.01 | locus YER110C, hits give low values 0.975 | locus YER111C, strain swi4, hits give low values 0.988 | locus YER155C, strain BEM2 (second series), hits give low values 0.983 | locus YER155C, strain BEM2, hits give low values 0.986 | locus YER167W, strain BCK2, hits give low values 0.985 | locus YFR010W, strain ubp6, hits give low values 0.996 | locus YGL078C, strain dbp3, hits give low values 0.98 | locus YGL086W, strain mad1, hits give low values 1.01 | locus YGL167C, strain pmr1, hits give low values 1 | locus YGL173C, strain kem1, hits give low values 1 | locus YGL227W, strain vid30, hits give low values 0.986 | locus YGL240W, strain doc1, hits give low values 0.988 | locus YGL248W, strain PDE1, hits give low values 0.993 | locus YGL253W, strain hxk2, hits give low values 1.01 | locus YGR078C, strain PAC10, hits give low values 1.01 | locus YGR135W, strain pre9, hits give low values 0.942 | locus YGR252W, strain gcn5, hits give low values 0.988 | locus YHR013C, strain ard1, hits give low values 0.969 | locus YHR027C, strain rpn1, hits give low values 0.997 | locus YHR030C, strain SLT2, hits give low values 0.993 and 1 | locus YHR079C, strain IRE1 (second series), hits give low values 0.991 | locus YHR079C, strain IRE1, hits give low values 0.985 | locus YHR094C, strain hxt1, hits give low values 0.974 | locus YHR129C, strain ARP1, hits give low values 0.992 | locus YHR142W, strain chs7, hits give low values 1 | locus YHR200W, strain rpn10, hits give low values 0.992 | locus YIL066C, strain RNR3, hits give low values 0.987 | locus YIL073C, strain SPO22, hits give low values 0.977 | locus YIL125W, strain kgd1, hits give low values 1 | locus YIR030C, strain dcg1, hits give low values 0.993 | locus YJL092W, strain hpr5, hits give low values 0.992 | locus YJL095W, strain BCK1 (second series), hits give low values 0.998 | locus YJL095W, strain BCK1, hits give low values 0.965 and 1 | locus YJL115W, strain asf1, hits give low values 0.996 | locus YJL129C, strain trk1, hits give low values 0.993 | locus YJL134W, strain LCB3, hits give low values 0.991 | locus YJL154C, strain vps35, hits give low values 0.998 | locus YJL164C, strain tpk1, hits give low values 0.996 | locus YJL166W, strain qcr8, hits give low values 0.989 | locus YJL168C, strain set2, hits give low values 0.99 | locus YJL187C, strain SWE1 (second series), hits give low values 0.985 | locus YJL187C, strain SWE1, hits give low values 1.01
